TDP1 cell CPT – DT40-hTDP1 cell growth loss with CPT | chicken DT40 Tdp1-/-;hTDP1 cells + 20 nM CPT, ATP luminescence, 48 h | 12% of 420,000 active | AID 686979 | Potency, µM (doses to about 46.2 µM), usual class: inhibitors; also: nearly all actives have a fitted effect of over 55% in size
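Cell growth measured by CellTiter-Glo luminescence after a minimum 48 h, 37 C compound exposure with 20 nM CPT in Tdp1-knockout DT40 cells stably expressing hTDP1, seeded 400/well; qHTS titration format.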
HT1080-NT tox – kills 2HG-producing HT-1080-NT fibrosarcoma cells; Potency, µM (doses to about 46.1 µM), most hits filed as cytotoxic; 1.6% of 360,000 active; AID 686970; HT-1080-NT fibrosarcoma viability, CellTiter-Glo ATP luminescence, 48 h;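 also: NT is the 2HG producing partner of a matched IDH1 knockdown line; nearly all actives have a fitted effect of over 55% in size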
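A 48-hour cytotoxicity screen used HT-1080-NT cells plated 2 hours before compound delivery. ATP-based CellTiter-Glo luminescence measured viability, normalized to DMSO and no-cell controls.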
TDP1 cell noCPT – qHTS for Inhibitors of human tyrosyl-DNA phosphodiesterase 1 (TDP1): qHTS in cells in absence of CPT; DT40 Tdp1-/- hTDP1 cells, no CPT, ATP luminescence, 48 h; Potency, µM (doses to about 46.2 µM), usual class: inhibitors; 15% of 420,000 active; AID 686978, 2013; also: nearly all actives have a fitted effect of over 55% in size
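Growth kinetics read by CellTiter-Glo luminescence after ≥48 hr at 37 °C. Cells: DT40 Tdp1-/- stably carrying human TDP1, 400 per well, compound exposure in the absence of CPT (DMSO vehicle).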
IL-1B inflam inh – inhibitors of inflammasome signaling (IL-1 beta secretion); AID 743279; 4.7% of 360,000 active; THP-1 LPS/ATP IL-1B secretion, AlphaLISA, 16 h; active compounds read low; activity change, % at 57.5 µM; in the data active = activity change below about -50%; inconclusive = mostly about -30% to -49%
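Secreted IL-1B measured by AlphaLISA bead assay after 16 h compound exposure of THP-1 cells; compounds (final up to 57.5 uM) added 1 h before LPS (250 ng/mL) and ATP (1.25 mM) stimulation; lower signal means less secretion.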
HT1080 IDH1KD tx – toxicity to HT-1080 IDH1 knockdown cells (counter line); HT-1080 IDH1 knockdown viability, ATP luminescence, 48 h; Potency, µM (series often up to 46.1 µM), hits mostly cytotoxic; 2% of 360,000 active
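In this qHTS, HT-1080 cells depleted of IDH1 are exposed for 48 h at 37 °C to compound titrations. Toxicity is scored from CellTiter-Glo luminescence, with DMSO as full viability and medium alone as none.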
A number is an active result; n = inactive; u = inconclusive; x = no result given; [ ] = dose if it differs, or a comment. This is a sample that favours compounds with a hit; in the whole collection about 19% have one here. Unless noted, calls follow the shape of the dose curve; as a rule, active = well fitted curve in the direction sought with a large enough effect; inconclusive = small, poorly fitted or top-dose-only effect, or another doubt; inactive = no such curve, though single readings can be large; an effect the other way counts as inactive or inconclusive.

SMILES	TDP1 cell CPT	HT1080-NT tox	TDP1 cell noCPT	IL-1B inflam inh	HT1080 IDH1KD tx
Cc1cc(-c2nnc(SCC(=O)Nc3ccccc3C(F)(F)F)o2)c(C)n1-c1ccccc1	n	n	u	n	n
Cc1cc2nc(C3CCN(C(=S)NCC(C)C)CC3)[nH]c2cc1C	u	n	n	n	n
CN1CCN(c2c(F)cc3c(=O)c(C(=O)O)cn4c3c2SCC4)CC1	13µM	n	11.6µM	n	n
CCOC(=O)Cc1csc(NC(=O)c2ccc(Cl)nc2)n1	u	n	23µM	n	u
CCN(CC)c1ccc(/C=N/NC(=O)c2cc(C)nc3ccccc23)cc1	n	n	u	n	u
Cc1nn(CC(=O)Nc2ccc3nc4n(c(=O)c3c2)CCCC4)c(C)c1[N+](=O)[O-]	n	n	n	n	n
CC(C)c1ccc(S(=O)(=O)N2CCN(C(=O)CCc3nc4ccccc4c(=O)[nH]3)CC2)cc1	u	u	u	n	n
COc1ccc(NC(=O)CNC(c2ccccc2)c2ccccc2)cc1Cl	u	n	u	n	n
Cc1cccn2c(=O)c3cc(C(=O)NC(C)c4ccccc4)c(=N)n(CCOCCO)c3nc12 (configuration not stated)	23µM	x	26µM	x	x
O=C(NNC(=O)c1ccc(NC(=O)c2ccccc2)cc1)c1ccc(F)cc1	n	n	n	n	n
COCC(C)NC(=O)C(C)N1c2cccc3cccc(c23)S1(=O)=O (configuration not stated)	n	n	u	n	n
COc1ccccc1-c1nnc2n1N=C(c1ccc(O)c(O)c1)CS2	6.5µM	0.21µM	6.5µM	n	u
COc1ccc2c(c1)[N+](C)(C)C(C)(C)C=C2C	u	n	u	n	n
CN1c2ccccc2C(O)=C(C(=S)Nc2ccc(Cl)cc2)S1(=O)=O	16µM	u	21µM	n	u
COc1cccc(NC(=O)c2cc3ccccc3cc2OC)c1	n	n	u	n	n
CCOc1ccc(-c2[nH]ncc2-c2ccc(Cl)cc2)c(O)c1	16µM	n	u	n	n
CNC(=O)COC(=O)c1ccccc1C(=O)c1ccc(Cl)c([N+](=O)[O-])c1	u	12µM	u	-107	23µM
CC(O)(c1ccccc1)c1nc(-c2cccc(C#N)c2)cs1 (configuration not stated)	u	n	u	n	n
CC1(C)CCCC(C)(C)N1CC(O)COCCOc1ccc(Br)cc1 (configuration not stated)	u	n	16µM	n	n
COc1ccccc1N(C)S(=O)(=O)c1ccc(C(=O)N2CCCC(C(F)(F)F)C2)cc1 (configuration not stated)	u	n	18µM	n	n
COc1ccc(N2CCN(C(c3ccc(C)cc3)c3nnnn3C(C)(C)C)CC2)cc1 (configuration not stated)	u	x	14.1µM	x	x
O=C(CN1CCN(S(=O)(=O)c2ccccc2)CC1)NCCc1ccccc1	n	n	n	n	n
CCOC(=O)c1ccc(NC(=O)CSc2nccn2Cc2ccc(OC)cc2)cc1	15µM	x	u	x	x
O=C(Nc1ccccc1)N1CC2(CCN(C(=O)c3ccco3)CC2)C1	n	x	n	x	x
CCN(CC(=O)Nc1cccc(Br)c1)Cc1nc2ccccc2c(=O)[nH]1	5.17µM	n	4.61µM	n	n
SMILES	TDP1 cell CPT	HT1080-NT tox	TDP1 cell noCPT	IL-1B inflam inh	HT1080 IDH1KD tx
Cc1nc(N2CCN(C)CC2)c2cc(-c3ccccc3)sc2n1	n	u	n	n	n
COc1ccc(CCC(=O)NCCCNC(=O)CCc2ccc(OC)cc2)cc1	u	n	u	n	n
CCOC(=O)C1CCN(C(=O)Cn2c(=O)c3cccn3c3cccnc32)CC1	n	n	u	n	n
CC1CC(C)CN(C(=O)Cn2c(=O)n(CCCCC(=O)NCc3ccco3)c(=O)c3ccccc32)C1 (configuration not stated)	n	n	u	n	n[9.24 µM]
Cc1ccc[n+](CC(=O)c2ccc(NC(=O)c3ccccc3)cc2)c1	n	n	n	n	n
COc1ccc(N2CCN(C(=O)CSc3nnnn3-c3ccc4c(c3)OCCO4)CC2)cc1	u	n	u	-59.1	n
COc1ccc(-c2c(C)nc3c(-c4ccccn4)cnn3c2N)cc1	u	n	18µM	n	n
COc1ccccc1S(=O)Cc1ccc(C(=O)NCc2ccccc2Cl)o1 (configuration not stated)	16.4µM	n	u	n	n
O=C1C=C(N2CCCCC2)c2ccccc2C1=O	3.66µM	6.51µM	6.51µM	-97.3	5.8µM
COc1ccc(-c2cc(C(=O)N3CCN(c4ccccc4OC)CC3)no2)cc1OC	n	n	20.6µM	n	n
COc1ccc(CCNC(=O)CSc2nc3ccsc3c(=O)n2Cc2ccccn2)cc1OC	n	n	n	u	n
COc1ccccc1CCn1cnc(Cc2cccc(F)c2)c1C(C)C	u	u	u	n	u
Cc1cc(C)c(S(=O)(=O)Nc2ccc(O)cc2)cc1C	u	n	21µM	n	n
CCCNC(=S)N1CCN(c2nc(C)nc3sc4c(c23)CCCC4)CC1	u	n	u	-73.9	n
O=C(CNC(=O)c1ccc(S(=O)(=O)N2CCCC2)cc1)N/N=C/c1ccc(Cl)cc1	u	n	u	n	n
Cc1ccc(N2C(=O)c3ccccc3C2Nc2cccnc2)nc1 (configuration not stated)	15µM	n	26µM	n	n
Cc1cc(-n2c(SCC(=O)Nc3ccc(F)c(F)c3)nc3n[nH]c(C)c3c2=N)ccc1Cl	2.59µM	u	1.46µM	n	n
CCOC(=O)Cn1c(=O)oc2cc(S(=O)(=O)N(C)Cc3ccccc3)ccc21	n	n	n	n	n
COc1ccc(/C=C/C(=O)OCC(=O)Nc2ccc(Cl)c(S(=O)(=O)N(C)C)c2)cc1OC	n	n	u	n	n
CCCNC(=O)OCc1cccnc1Sc1ccc(C)cc1	u	n	15µM	n	n
CN(C(=O)c1cc2c(=O)n3ccccc3nc2n1C)c1ccccc1	12µM	x	u	x	x
CSc1ccc(C(=O)C2CCCN(C(=O)CN3CCOC3=O)C2)cc1 (configuration not stated)	n	n	n	n	n
Cc1ccc(-n2nnc(-c3nccn3C)n2)cc1	23.1µM	u	20.6µM	n	u

Compound activity deposited in PubChem BioAssay by National Center for Advancing Translational Sciences (NCATS).
